# Screens deposited in PubChem BioAssay by National Center for Advancing Translational Sciences (NCATS).
# Shown are actives, neighbours in structure and some others; about 1.3% of the full set was active somewhere.
# TrxR1 inh = rat TrxR1 inhibition. O89049. recombinant rTrxR1, NADPH fluorescence consumption, selenite substrate. Potency, µM (highest dose often 114 µM), for the others: at the highest dose activity change, negative = inhibition, usual class: inhibitors. hit rate 1% among 390,000. AID 588453; further: potency means the concentration at half of the fitted maximal effect; nearly all actives have a fitted effect of over 65% in size
#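 Rat TrxR1 (90 nM in the dispensed reagent) was pre-reduced with 400 uM NADPH for 5 min at room temperature, then incubated with compound for 15 min. After 400 uM selenite was added, NADPH fluorescence (Ex 340/Em 450 nm) was followed for 8 min.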
# Giardia kill = kills Giardia lamblia. Giardia lamblia trophozoite viability. hit rate 0.15% among 340,000. AID 540267. activity change, % at 7.66 µM, hits read low; in the data active means activity change below about -80%; inconclusive means between about -30% and that limit;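 further: parasites exposed to compound for two days anaerobically before the ATP read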
#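 Giardia lamblia trophozoites (100 cells/well) were incubated with compounds for 48 h at 37 deg C under anaerobic conditions. Viability was read as ATP content by one-step luminescence after 15-30 min at room temperature.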
# Pin1 inhibitor = blocks the human prolyl isomerase Pin1 | AID 504891 | Potency, µM (top dose mostly 115 µM), for the others: at the top dose activity, negative = inhibition, most hits filed as inhibitors | Pin1 FP peptide displacement, HiFluor488, 10 min | hit rate 0.009% among 390,000; active means well fitted inhibition curve with a large enough effect in the polarisation, with a control signal flat, not every such curve was filed as active; inconclusive means small, poorly fitted or top-dose-only effect, or effect the other way, or a change in a side signal; inactive means no such curve, though single readings can be large or run the other way; the % refers to the polarisation; further: potency means the concentration at half of the fitted maximal effect
# Target sequence (Q13526 whole entry, looked up): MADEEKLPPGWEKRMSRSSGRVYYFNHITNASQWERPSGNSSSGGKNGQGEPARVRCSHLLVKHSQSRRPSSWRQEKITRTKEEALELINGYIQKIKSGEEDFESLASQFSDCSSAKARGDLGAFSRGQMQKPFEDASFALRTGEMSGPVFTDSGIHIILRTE
# TrxR1 substrate = is turned over as a substrate by rat TrxR1; O89049; purified TrxR1 substrate turnover, NADPH consumption readout; Potency, µM (top dose mostly 114 µM), for the others: top-dose activity change, negative = substrate turnover; hit rate 0.01% among 390,000; AID 588456; further: potency means the concentration at half of the fitted maximal effect; nearly all actives have a fitted effect of over 50% in size
#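 Rat TrxR1, dispensed at 90 nM, was prereduced with 400 uM NADPH (final) for 5 min at ~22 deg C, then incubated with compound 15 min before 400 uM selenite. A first-read NADPH fluorescence drop versus no-compound background flagged substrates.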
# GALK inhibitor = inhibitors of human galactokinase; Potency, µM (top dose mostly 57.5 µM), for the others: at the top dose activity change, negative = inhibition, usual class: inhibitors; P51570; Purified GALK, Kinase-Glo residual ATP luminescence; hit rate 0.007% among 270,000; AID 1868; further: potency means the concentration at half of the fitted maximal effect
# Target sequence (P51570 whole entry, looked up): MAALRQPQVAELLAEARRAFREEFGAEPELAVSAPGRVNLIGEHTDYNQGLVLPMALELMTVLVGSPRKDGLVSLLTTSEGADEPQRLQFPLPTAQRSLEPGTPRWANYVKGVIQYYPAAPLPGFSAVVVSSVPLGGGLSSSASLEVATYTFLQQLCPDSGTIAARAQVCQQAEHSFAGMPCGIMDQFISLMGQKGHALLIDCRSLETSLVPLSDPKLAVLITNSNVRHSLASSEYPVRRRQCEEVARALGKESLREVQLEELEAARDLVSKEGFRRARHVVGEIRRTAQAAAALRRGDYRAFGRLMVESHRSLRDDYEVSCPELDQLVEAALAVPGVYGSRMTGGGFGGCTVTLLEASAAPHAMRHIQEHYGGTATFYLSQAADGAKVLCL
#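 GALK at 5 nM final was combined with compound, 35 uM ATP and 100 uM galactose in HEPES pH8.0 with MgCl2 and DTT. The reaction ran one hour at room temperature before luminescent ATP detection.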
# KAT2A inh = blocks human GCN5L2 histone acetyltransferase; Q92830; GCN5L2 HAT assay, ThioGlo1 CoA-SH fluorescence; Potency, µM (titrated, usually from 58.9 µM), for inactives: at the top dose activity change, negative = inhibition, most hits filed as inhibitors; hit rate 0.21% among 390,000; AID 504327; further: potency means the concentration at half of the fitted maximal effect
#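 Fluorescence readout, Ex340nm/Em540nm: ThioGlo1 (50uM final) reacts with free CoA thiol released as 20nM GCN5L2 acetylates H3(1-25) peptide (75uM) using acetyl-CoA (70uM). Compound and enzyme sat 15 min beforehand; 20 min room-temperature reaction.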
# Numbers without * were called inactive; ? = inconclusive; . = not tested or not shown; [ ] = another dose, or the depositor's remark. Unless noted, the call rests on the fitted dose curve; in most records, active means well fitted curve in the direction sought with a large enough effect; inconclusive means small, poorly fitted or top-dose-only effect, or another doubt; inactive means no such curve, though single readings can be large; an effect the other way counts as inactive or inconclusive. On the % scale 0 is the no-effect control and ±100 the full control effect.
SMILES,TrxR1 inh,Giardia kill,Pin1 inhibitor,TrxR1 substrate,GALK inhibitor,KAT2A inh
Cc1cc(SCC(=O)NC(=O)NCc2ccco2)nc2ccccc12,71µM*,-2,69%,-2%,-1%,-9%
C/C(=N\NC(=S)NCc1ccccc1)c1ccco1,79µM*,6,-10%,-12%,0%,-12%
COc1ccccc1-c1ccc2ncnc(N3CCN(C)CC3)c2c1,.,.,.,.,.,-6%
CCCCCCCCCCCCCCCC[n+]1ccc(C)c2ccccc21,?,.,.,1%,.,.
Cc1cccc(NC(=S)N/C(=N/S(=O)(=O)c2ccccc2)c2ccccc2)c1,16µM*,2,?,2%,-3%,1%
CCCC(=O)N(Cc1cc(=O)[nH]c2ccccc12)c1cccc(C)c1,13%[57.1 µM],-12,?,9%[57.1 µM],.,-3%
O=C(Cn1nc(-c2ccco2)ccc1=O)Nc1ccc(Br)cc1,40µM*,4,0%,20%,7%,-8%
CC1CCN(c2ccccc2NC(=S)NC(=O)c2ccc(-c3cccc([N+](=O)[O-])c3)o2)CC1,-23%,-4,-2%,-5%,0%,-2%
Cc1ccc(C(=O)/C=C/C(=O)O)cc1,2.8µM*,5,?,-4%,-1%,24%
CCOC(=O)c1c(C)n(CC)c2ccc(OC(=O)c3ccc([N+](=O)[O-])cc3)cc12,30%,7,-4%,6%,1%,12%
CCN(CC)CCCNC(=O)c1cn(CC)c2cc(N3CCN(C(=O)c4ccco4)CC3)c(F)cc2c1=O,71µM*,0,-4%,76%,-4%,-21%
O=C(CSc1oc(-c2ccc(F)cc2)nc1S(=O)(=O)c1ccccc1)c1ccc(Cl)cc1,5%,.,73%,3%[2.29 µM],.,-8%
NC(=O)c1cc[n+](CC2=C(C(=O)O)N3C(=O)[C@@H](NC(=O)[C@@H](c4ccccc4)S(=O)(=O)[O-])[C@H]3SC2)cc1,45µM*,.,.,13%[57.1 µM],.,0%
Oc1c(Br)cc(Br)c2cccnc12,6%,-5,-1%,9%,.,25%
O=C1OCCN1C(=O)[C@H]1[C@H](c2ccc(F)cc2)C(c2cccc(Cl)c2)=NN1c1ccc(Br)cc1,105%,-25,4%,153%,.,?
COc1ccc(S(=O)(=O)n2nc(OC(C)=O)cc2N)cc1,18µM*,-8,-17%,0%,3%,13%
Nc1ncn(C(=S)Nc2ccccc2)n1,16µM*,-18,-4%,-6%,.,.
O=[N+]([O-])c1c(Nc2ccc(O)cc2)cc(Cl)c2nonc12,?,9,?,3%[57.1 µM],-6%,1%
CC[N+]1(C)CCC(O)(/C=C/c2ccccc2)C(C(=O)/C=C/c2ccccc2)C1 (stereo not given),0.32µM*,-1,0%,11%[11.4 µM],.,.
O=S(NCc1ccco1)C12CC3CC(CC(C3)C1)C2 (stereo not given),35µM*,8,-15%,11%,-4%,-11%
Cc1cc2c(s1)c1cnn(Cc3ccc(F)cc3Cl)c(=O)c1n2C,.,.,-3%,.,.,.
CCN(CC(=O)Nc1ccc(NC(C)=O)cc1)Cc1c(O)ccc2cc(Br)ccc12,6.3µM*,-13,-19%,0%[57.1 µM],13%,-9%
COc1cc(Cl)c(CC(=O)NO)cc1OC,13%,.,.,11%,.,.
O=C(CCN1CCOCC1)c1ccc(Cl)cc1,?,-1,-6%,-4%[57.1 µM],-1%,0%
CCCCCC#CCC#CCC#CCC#CCCCC(=O)O,.,.,.,.,3%,2.2µM*
SMILES,TrxR1 inh,Giardia kill,Pin1 inhibitor,TrxR1 substrate,GALK inhibitor,KAT2A inh
O=C(O)c1cc(N2N=C(C(F)(F)F)/C(=C/C=C/c3ccco3)C2=O)ccc1Cl,?,5,.,-4%,-18%,7.9µM*
N#Cc1nc(Nc2cccc3ccccc23)nc(NC2CCCC2)n1,.,.,14%,.,.,.
COC(=O)CSc1nc2c(c(-c3ccco3)c1C#N)CCCC2,16µM*,9,8%,2%,4%,?
COc1ccc(S(=O)(=O)Cc2ccc(C(=O)N3CCN(Cc4ccccc4)CC3)o2)cc1,-13%,5,-3%,6%,-1%,-7%
CN(C)CCCNC(=O)C1CCNCC1,71µM*,16,9%,-6%,-4%,-23%
O=C(Nc1nc2ccc(F)cc2s1)c1nc(S(=O)(=O)Cc2ccccc2F)ncc1Cl,?,.,3%,3%,.,-22%
COC(=O)N/N=C(C)\C=C\c1ccco1,40µM*,5,5%,-12%,3%,0%
CN1C(=O)CC(c2ccco2)Sc2ccccc21 (stereo not given),56µM*,12,-3%,-8%,0%,-1%
Clc1nssc1=Nc1nncs1,-16%,-28,0%,-17%,.,2.2µM*
COc1ccccc1NC(=O)C1=C(C)Nc2c(C(=O)Nc3ccc(F)cc3)cnn2C1c1cccc([N+](=O)[O-])c1 (stereo not given),6%,.,0%,-7%,.,-29%
N#C/C(C(=O)Nc1ccc(Cl)cc1)=C(/S)Nc1ccccc1,-14%,-3,-9%,-10%,-3%,7.9µM*
COc1ccc(OC)c(/C=C2\C=Cc3ccccc32)c1,5.6µM*,.,.,5%,.,.
Nc1cccc2c1C(=O)N(C(=O)/C=C/c1cccc(F)c1)C2=O,28µM*,-6,?,2%,1%,-9%
Cc1ccc(S(=O)(=O)Cc2ccc(C(=O)N3CCc4ccccc4C3)o2)cc1,71µM*,15,-25%,-7%,-1%,-23%
Cc1ccc(Cn2ncc(Cl)c(Cl)c2=O)cc1,6.3µM*,-19,-4%,5%,0%,-8%
CN(C)C1(CNC(=O)COc2ccc([N+](=O)[O-])cc2)CCCCC1,6%,.,-6%,-11%,.,-9%
O=[N+]([O-])c1ccc(Sc2ccccn2)nc1,-1%,8,-5%,-5%,-1%,-3%
O=S(=O)(c1ccccc1)N1CCN(Cc2ccccc2C(F)(F)F)CC1,4%[57.1 µM],-9,?,-6%,0%,-7%
CCc1ccc(C(=O)Cn2ncc(Cl)c(Cl)c2=O)cc1,-30%,11,-6%,6%,-1%,-6%
Cc1ccc(NC(=O)c2noc3c2CCC3)cc1C,50µM*,9,?,13%,1%,?
O=C(/C=C/c1ccc(Br)o1)OCc1ccccc1,?,-10,?,-1%,-3%,1%
Cc1cccc(NC(=O)CN2C(=O)N/C(=C/c3ccc(C)o3)C2=O)c1,40µM*,-24,?,3%,-1%,-23%
Cc1ccc(-c2nc3cnccn3c2Nc2ccccc2)o1,40µM*,-19,-1%,13%,2%,-20%
